Experimental data as given in PubChem BioAssay (NCI).
Compounds without any hit were thinned out: in the full panel of roughly 83,000, 20% have a hit.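 How to read the values: 0–100, growth inhibition (40 = 60% inhibited); 0, no net growth; -100 to 0, cell death (-40 = 40% of starting cells died; -100 = all dead).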 A number with no mark means an inactive call. Activity calls are given as the source filed them. The calls were made as follows: active = growth percent below 10; inactive = the rest.

Assays:
Test in all cases: NCI-60 one-dose screen, 48 h (100 = growth as untreated, 0 = no growth, -100 = all killed)
Settings in all cases: 10 µM unless noted
HCT-15 colon = tested on: HCT-15 colon
HT29 colon = tested on: HT29 colon
SNB-75 CNS = tested on: SNB-75 CNS
SNB-19 CNS = tested on: SNB-19 CNS
U251 CNS = tested on: U251 CNS
PC-3 prostate = tested on: PC-3 prostate
SK-MEL-5 melanoma = tested on: SK-MEL-5 melanoma
UACC-62 melanoma = tested on: UACC-62 melanoma
LOX IMVI melanoma = tested on: LOX IMVI melanoma
SK-MEL-28 melanoma = tested on: SK-MEL-28 melanoma
SK-MEL-2 melanoma = tested on: SK-MEL-2 melanoma
EKVX NSCLC = tested on: EKVX NSCLC
SN12C renal = tested on: SN12C renal
UO-31 renal = tested on: UO-31 renal
TK-10 renal = tested on: TK-10 renal
ACHN renal = tested on: ACHN renal
CAKI-1 renal = tested on: CAKI-1 renal
CCRF-CEM leukemia = tested on: CCRF-CEM leukemia
MOLT-4 leukemia = tested on: MOLT-4 leukemia
A498 renal = tested on: A498 renal

| Structure (SMILES) | growth (HCT-15 colon) | growth (HT29 colon) | growth (SNB-75 CNS) | growth (SNB-19 CNS) | growth (U251 CNS) | growth (PC-3 prostate) | growth (SK-MEL-5 melanoma) | growth (UACC-62 melanoma) | growth (LOX IMVI melanoma) | growth (SK-MEL-28 melanoma) | growth (SK-MEL-2 melanoma) | growth (EKVX NSCLC) | growth (SN12C renal) | growth (UO-31 renal) | growth (TK-10 renal) | growth (ACHN renal) | growth (CAKI-1 renal) | growth (CCRF-CEM leukemia) | growth (MOLT-4 leukemia) | growth (A498 renal) |
| --- | --- | --- | --- | --- | --- | --- | --- | --- | --- | --- | --- | --- | --- | --- | --- | --- | --- | --- | --- | --- |
| COC(=O)c1c2c(c(C)[n+]([O-])c1C)C(=O)C(NCc1ccc(O)cc1)=CC2=O | -43.4% (active) | 3.68% (active) | -29.5% (active) | -28.5% (active) | -0.0674% (active) | 7.51% (active) | -99.7% (active) | -73.8% (active) | -89.6% (active) | -3.61% (active) | -12.5% (active) | -34.5% (active) | -89.9% (active) | 6.95% (active) | 74.1% | 8.06% (active) | 7.36% (active) | 6.08% (active) | -1.35% (active) |  |
| c1ccc2cc(Cn3c(-c4ccc5ccccc5c4)[n+](Cc4ccc5ccccc5c4)c4ccccc43)ccc2c1 | -74.6% (active) | -71.7% (active) | -69.5% (active) | -76.4% (active) | -78.6% (active) | -57.8% (active) | -97.2% (active) | -87.8% (active) | -98.8% (active) | -55.3% (active) | -67.7% (active) | -11.7% (active) | -88.2% (active) | -77.1% (active) |  | -51.5% (active) | -67.3% (active) |  | -35.4% (active) | -64% (active) |
| COc1ccc(/C=N\N2CCOCC2)cc1OC1CCCC1 | 104% | 106% | 86.8% | 95.8% | 101% | 101% | 99.3% | 92.7% | 101% | 116% | 106% | 89.4% | 101% | 82% | 101% | 104% | 94.1% | 106% | 122% |  |
| COc1cc(OCc2cccc(-c3ccc(C(O)c4nccs4)cc3)c2C)cc(OC)c1C=O (stereo unspecified) | 32.3% | 48.7% | 69.6% | 70.4% | 60.6% | 52.2% | -78.1% (active) | -4.45% (active) | 48.8% | 57.3% | 60.4% | 43% | 61.8% | 22.9% | 27.7% | 25.2% | 2.55% (active) | 37.2% | 21.2% |  |
| O=C(C[Si](CC(=O)c1cccc(C(F)(F)F)c1)CC(=O)c1cccc(C(F)(F)F)c1)c1cccc(C(F)(F)F)c1 | 99.1% | 62.8% | 90.8% | 101% | 51.6% | -14.7% (active) | 99.8% | 66.7% | 73.2% | 98.6% | 94.1% | 36.7% | 69.5% | 31.4% |  | 79.1% | 41.7% | 14.4% | -19.2% (active) | 60.4% |
| COc1ccc(-c2nc3sccn3c2/C=C/C(=O)c2cc(OC)c(OC)c(OC)c2)cc1OC | 22% | 4.2% (active) | -8.25% (active) | 28.5% | 10% | 22.6% | 5.76% (active) | 15.3% | 9.65% (active) | 53.2% | -7.87% (active) | 34.3% | 40.3% | 14% | 82.6% | 21.4% | 3.29% (active) | 21.6% | 31.4% |  |
| CCCCCCCCCCCCCCn1c2ccccc2c2c3c(c4c5cc(OC)ccc5oc4c21)C(=O)NC3=O | 94.9% | 103% | 81.4% | 105% | 99.8% | 107% | 102% | 101% | 103% | 107% | 113% | 105% | 101% | 88.5% | 109% | 103% | 93.2% | 103% | 123% |  |
| O=c1oc2ccccc2cc1-c1csc(N=Nc2c(O)[nH]c3ccc(Cl)cc23)n1 | 99.5% | 101% | 93.3% | 99.2% | 94.6% | 100% | 104% | 98.2% | 97.7% | 103% | 107% | 103% | 100% | 98.2% | 106% | 101% | 94.9% | 94.2% | 105% |  |
